Screens from PubChem.
Compounds with a hit are over-represented: about 4.6% of the library has one in this group of screens.
NALP3 yeast inh: NALP3 inhibition in yeast; inhibition, % at 10 µM; 330,000 compounds, 0.39% hits; Yeast reconstituted NLRP3/ASC/caspase-1, beta-gal luminescence, 24 h;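 active = inhibition of 50% or more; inactive = inhibition below 50%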;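 also: plate controls were induced DMSO wells for no effect and uninduced yeast grown without galactose for full effect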
TIM10 inh: inhibits growth of TIM10 yeast strain | S. cerevisiae TIM10 strain growth, BacTiter-Glo luminescence, 24 h | inhibition, % at 10 µM | 330,000 compounds, 1.4% hits;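 active = inhibition of 40% or more at the single tested concentration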;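 also: wild-type TIM10 isogenic control strain grown at permissive 25 °C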
SKKanGAS inh: SKKanGAS growth inhibition | 300,000 compounds, 1.3% hits | inhibition, % at 7.5 µM | S. pyogenes SKKanGAS, kanamycin growth, BacTiter-Glo, 6 h | AID 1662;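 active = mean replicate score, as percent of positive control median, at least 50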;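 also: strain carries kanamycin resistance gene driven by streptokinase promoter and grows in 40 µg/ml kanamycin; loss of luminescence reflects streptokinase promoter inhibition or plain growth inhibition; 0% = median of DMSO wells and 100% = positive control at its reference dose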
tim23-1 inh: tim23-1 yeast growth inhibition | S. cerevisiae tim23-1 growth, BacTiter-Glo luminescence, 24 h | 330,000 compounds, 1.3% hits | inhibition, % at 20 µM;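 active = growth inhibition of the mutant yeast at or above 50%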;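 also: temperature-sensitive mutant grown at 25 °C; plate controls were DMSO-treated mutant yeast for no effect and medium wells lacking yeast for full effect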
tim10-1 inh: inhibits growth of tim10-1 mutant yeast. 330,000 compounds, 2.2% hits. inhibition, % at 20 µM. S. cerevisiae tim10-1 ts strain growth, BacTiter-Glo, 24 h;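 active = inhibition of at least 40%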;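 also: mutant grown at 25 °C; 0% = DMSO wells with yeast and 100% = wells holding no yeast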
tim10-1 confirm: confirmation of tim10-1 mutant yeast growth inhibitors; shares compounds with tim10-1 inh; S. cerevisiae tim10-1 ts strain growth, BacTiter-Glo, 24 h; AID 463213; inhibition, % at 20 µM; 7,400 compounds, 56% hits;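 active = inhibition of yeast growth at or above a set limit in either of two repeat tests at 20 µM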;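 also: tim10-1 mutant grown at permissive 25 °C to find synthetic lethal compounds; 0% = DMSO yeast wells and 100% = medium wells without yeast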
TIM10 conf: confirmation of TIM10 yeast growth inhibitors. shares compounds with TIM10 inh. S. cerevisiae tim10 strain growth, BacTiter-Glo luminescence, 24 h. inhibition, % at 10 µM. 4,600 compounds, 63% hits. AID 463215;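 active = inhibition of yeast growth at or above a set limit in either of two replicates at 10 µM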;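 also: this counterscreen used the strain with wild-type TIM10; 0% = yeast with DMSO and 100% = medium wells lacking yeast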
tim23-1 confirm: tim23-1 yeast growth inhibition, confirmed. shares compounds with tim23-1 inh. S. cerevisiae tim23-1 growth, BacTiter-Glo luminescence, 24 h. inhibition, % at 20 µM. 4,400 compounds, 83% hits;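 active = inhibition above about 39% in either of two replicate wells at 20 µM, limit read from the data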;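 also: temperature-sensitive tim23-1 mutant grown at 25 °C; 0% = DMSO wells with yeast and 100% = medium wells without yeast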
Active calls of the source: *.

O=C(Nc1ccc2c(c1)CCC2)c1ncoc1-c1ccccc1F was read as NALP3 yeast inh 36.1, TIM10 inh -8.9, SKKanGAS inh 1.6, tim23-1 inh 16.6 and tim10-1 inh 8.6.
`CN(C(=O)Cn1c(=O)oc2cc(S(=O)(=O)N3CCCC3)ccc21)C1CCCCC1` gave NALP3 yeast inh 10.3, TIM10 inh -6.7, SKKanGAS inh 2.0, tim23-1 inh 14.0 and tim10-1 inh 6.3.
Screening CC(C)COc1cccc(C(=O)NC(=S)NCc2cccnc2)c1 returned NALP3 yeast inh 7.2, TIM10 inh 43.4*, SKKanGAS inh -11.5, tim23-1 inh 38.5, tim10-1 inh 47.4*, tim10-1 confirm 20.9 and TIM10 conf -19.0.
`Cc1cc(C)nc(SCc2ccc(C(=O)N/N=C/c3ccco3)cc2)n1` gave NALP3 yeast inh 18.7, TIM10 inh 2.0, SKKanGAS inh 5.7, tim23-1 inh 10.3 and tim10-1 inh -53.3.
O=C(CN1CCCC1)N1c2ccccc2Sc2ccccc21 was read as NALP3 yeast inh 21.1, TIM10 inh -10.3, SKKanGAS inh 0.5, tim23-1 inh 6.4 and tim10-1 inh -4.9.
For O=C(NCC1CC1)c1ccc2c3n(nc2c1)-c1ccccc1CO3 the results were NALP3 yeast inh 24.5, TIM10 inh 44.6*, SKKanGAS inh 1.1, tim23-1 inh 69.1*, tim10-1 inh 42.2*, tim10-1 confirm 42.3*, TIM10 conf 44.3* and tim23-1 confirm 68.9*.
`Cc1[nH]c2ccccc2c1C(=O)C(=O)Nc1ccc2c(c1)OCO2` gave NALP3 yeast inh 18.9, TIM10 inh 9.3, SKKanGAS inh 1.7, tim23-1 inh 24.4 and tim10-1 inh 21.7.
For CC1CCCN(C(=O)COC(=O)c2cc(Br)ccc2O)C1 (centres undefined) the results were NALP3 yeast inh 22.1, TIM10 inh -1.2, tim23-1 inh 32.4 and tim10-1 inh -13.9.
Screening CS(=O)(=O)c1ccc2nc(NC(=O)c3cccs3)sc2c1 returned NALP3 yeast inh -2.0, TIM10 inh 31.5, tim23-1 inh 60.5*, tim10-1 inh 44.3*, tim10-1 confirm 41.5* and tim23-1 confirm 53.8*.
Screening O=c1c2ccccc2c(-c2ccc(O)cc2)nn1-c1cccc(C(F)(F)F)c1 returned NALP3 yeast inh 6.5, TIM10 inh 53.0*, SKKanGAS inh -13.0, tim23-1 inh 56.9*, tim10-1 inh 42.4*, tim10-1 confirm 36.1*, TIM10 conf -6.4 and tim23-1 confirm 55.5*.
For CCC(CC)c1nnc(NC(=O)C2COc3ccccc3O2)s1 (centres undefined) the results were NALP3 yeast inh 13.3, TIM10 inh 37.4, SKKanGAS inh 4.9, tim23-1 inh 50.3*, tim10-1 inh 47.4*, tim10-1 confirm 45.5* and tim23-1 confirm 52.5*.
For COc1cccc(C(=O)Nc2ccccc2N2CCCC2)c1 the results were NALP3 yeast inh 10.4, TIM10 inh 8.0, SKKanGAS inh 3.2, tim23-1 inh 22.4 and tim10-1 inh 14.2.
Screening O=C(COc1ccccc1[N+](=O)[O-])OCC(=O)c1ccc(Br)s1 returned NALP3 yeast inh 16.5, TIM10 inh -10.0, tim23-1 inh 5.1 and tim10-1 inh -1.0.
For CCOC(=O)c1nn(-c2ccccc2C)c(=O)c2c(N)scc12 the results were NALP3 yeast inh 15.2, TIM10 inh -6.0, SKKanGAS inh 15.6, tim23-1 inh 4.5 and tim10-1 inh 18.5.
`Cc1ccc(OCCCC(=O)ON=C(N)c2ccccc2C)cc1` gave NALP3 yeast inh 16.8, TIM10 inh 41.1*, tim23-1 inh 62.4*, tim10-1 inh 60.1*, tim10-1 confirm 63.5*, TIM10 conf 50.3* and tim23-1 confirm 61.4*.
`CC(C)c1cc(C(=O)NNC(=S)NCc2ccco2)c(O)c(C(C)C)c1` gave NALP3 yeast inh 8.2, TIM10 inh 57.0*, SKKanGAS inh 19.9, tim23-1 inh 54.3*, tim10-1 inh 55.3*, tim10-1 confirm 56.9*, TIM10 conf 6.6 and tim23-1 confirm 65.8*.
